Results from PubChem BioAssay.
For part of these data: Results with a measured potency or affinity are listed apart. Activity calls are given as the source filed them.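 The calls were made as follows, unless noted: active = calcium signal cut by more than 3 SD below the full-agonist control yet still positive, in both repeats and the earlier primary screen; inactive = the rest.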

Columns and labels:
[1] = test system: TRPC4 beta (transient receptor potential cation channel C4), mouse; experiment: TRPC4 cation channel opening, retest – cell-based, Fluo4 calcium, HEK293 TRPC4beta/mu-opioid, duplicates, 10 µM, confirmation (AID 2426;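 active = fluorescence ratio normalized to control raised more than 50% in primary screen plus both repeat runs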;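 as to activation: percent rise of integrated ratio over buffer wells lacking compound which define 0%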); conditions: Fluo4 calcium fluorescence, at 10 µM; active compounds read high
[2] = test system: transient receptor potential cation channel C4 beta (TRPC4), mouse; experiment: TRPC4 cation channel opening, second retest – cell-based, second round, Fluo4, HEK293 TRPC4beta/mu-opioid, 1 µM, confirmation (AID 2461;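 active = primary screen active and over 50% activation in each of two duplicate runs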;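 as to activation: 0% = wells without test compound as baseline of integrated fluorescence ratio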); conditions: Fluo4 calcium fluorescence, at 1 µM; active compounds read high
[3] = test system: TRPC4 (transient receptor potential cation channel C4 beta), mouse; experiment: potentiation of DAMGO EC20 TRPC4 response – cell-based, second round, Fluo-4, HEK293 TRPC4beta/mu-opioid, 1 µM, confirmation (AID 2554;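 active = primary screen hit whose fluorescence ratio, in both repeats, exceeds the weak agonist control mean by 3 SD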); conditions: DAMGO EC20, Fluo-4 calcium flux, at 1 µM; active compounds read high
[4] = test system: TRPC4 beta (transient receptor potential cation channel C4), mouse; experiment: potentiation of DAMGO EC20 TRPC4 response – cell-based, Fluo-4, HEK293 TRPC4beta/mu-opioid, confirmation (AID 2555;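 active = primary screen hit whose calcium fluorescence ratio, in both repeats, exceeds the weak agonist control mean by 3 SD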); conditions: DAMGO EC20, Fluo-4 calcium flux, at 10 µM; active compounds read high
[5] = target: Short transient receptor potential channel 4 (Mus musculus) (UniProt Q9QUQ5); experiment: blockers of DAMGO-evoked TRPC4 calcium flux – cell-based, Fluo4, HEK293 TRPC4beta/mu-opioid, confirmation (AID 2636); conditions: at 10 µM; active compounds read high
[6] = target: Short transient receptor potential channel 4 (Mus musculus) (UniProt Q9QUQ5); experiment: blockers of DAMGO-evoked TRPC4 calcium flux – cell-based, second round, Fluo4, HEK293 TRPC4beta/mu-opioid, 1 µM, confirmation (AID 2637;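 active = calcium signal ratio cut to more than 3 SD under the fully stimulated control mean yet still positive, in both repeats and the primary screen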); conditions: at 1 µM; active compounds read high
[7] = target: Short transient receptor potential channel 4 (Mus musculus) (UniProt Q9QUQ5); experiment: potentiation of DAMGO-evoked TRPC4 calcium signal – cell-based, HEK293 TRPC4/mu-opioid, Fluo-4 calcium, EC20 DAMGO, dose response (AID 434941;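 active = earlier screen potentiator hit that boosts the TRPC4 ion channel at some dose, with a dose response; inactive = no potentiation, no dose response, or not a prior hit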;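 also: calcium entry triggered by an EC20 dose of DAMGO at the co-expressed mu-opioid receptor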)
[8] = target: Short transient receptor potential channel 4 (Mus musculus) (UniProt Q9QUQ5); experiment: block of DAMGO-driven TRPC4 calcium entry – cell-based, HEK293 TRPC4/mu-opioid, Fluo-4 calcium, dose response (AID 434942;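 active = primary screen inhibitor hit that blocks the TRPC4 channel at some tested dose, yielding a dose curve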)
[9] = target: Short transient receptor potential channel 6 (Mus musculus) (UniProt Q61143); experiment: TRPC6 blockade by TRPC4 inhibitor hits – cell-based, HEK293, membrane potential dye, duplicate, selectivity assay for TRPC4 inhibitor project, confirmation (AID 434948;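 active = active in primary screen and both duplicates, each dropping signal beyond three positive-control SD with fluorescence still positive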); conditions: HEK293 TRPC6, membrane potential dye fluorescence, at 10 µM, stimulated with maximal-effect acetylcholine; active compounds read high
[10] = target: Short transient receptor potential channel 6 (Mus musculus) (UniProt Q61143); experiment: TRPC6 opening by TRPC4 activator hits – cell-based, HEK293, membrane potential dye, duplicate, selectivity assay for TRPC4 activator project, confirmation (AID 434950;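 active = membrane potential signal rise above negative control mean plus 3 SD in both duplicates, also active in the earlier TRPC4 screen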;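 as to activation: 0% = buffer only wells and 100% = acetylcholine maximal-effect wells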); conditions: HEK293 TRPC6, membrane potential fluorescence, at 10 µM; activation: active compounds read high; outcome: activation
[11] = target: Short transient receptor potential channel 6 (Mus musculus) (UniProt Q61143); experiment: positive modulators of mouse TRPC6 channel – HEK293 cells, membrane potential dye, duplicate, selectivity assay for TRPC4 potentiator project, confirmation (AID 434952;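 active = compound raising the membrane signal above positive-control mean plus 3 SD in both repeats, and a primary screen hit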); conditions: HEK293 TRPC6, membrane potential dye fluorescence, at 10 µM, maximal acetylcholine added after compound; active compounds read high
[12] = target: Short transient receptor potential channel 4 (Mus musculus) (UniProt Q9QUQ5); experiment: calcium flux activators in TRPC4/5HT1a cells, counter-screen for TRPC4 activator project, cell-based, second counter screen, HEK293 TRPC4/5HT1a, Fluo-4 (AID 434977;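 active = calcium signal rise above buffer-control mean plus 5 SD in both duplicates, and also a hit in the primary screen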;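 as to activation: plate controls were assay buffer for no effect and maximal serotonin response for full effect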); conditions: Fluo-4 calcium flux, at 10 µM; active compounds read high
[13] = serotonin-gated TRPC4 signal block – cell-based, second counter screen, HEK293 TRPC4/5HT1a, Fluo-4, counter-screen for TRPC4 inhibitor project, confirmation (AID 434978;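 active = primary screen active whose calcium signal fell more than 3 SD beyond the full-serotonin control mean in both duplicate plates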;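 also: serotonin given first at submaximal then at maximal dose after compound preincubation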); conditions: Fluo-4 calcium flux, at 10 µM, serotonin added to trigger calcium flux; active compounds read high
[14] = test system: TRPC4 (mouse), co-expressed with 5HT1a in HEK293; experiment: enhancement of serotonin-evoked TRPC4 response – cell-based, second counter screen, HEK293 TRPC4/5HT1a, Fluo-4, counter-screen for TRPC4 potentiator project, confirmation (AID 434979;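 active = signal rise over 3 SD above mean of control wells given weak agonist, in both repeats and first screen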); conditions: Fluo-4 calcium flux, at 10 µM, serotonin added at its EC20 dose; active compounds read high
[15] = nonspecific calcium rise without TRPC4 – cell-based, HEK293 mu-opioid receptor line, counter-screen for TRPC4 activator project, confirmation (AID 449723;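 active = hit in primary screen, with calcium signal over 5 SD above buffer well mean in both duplicates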;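 also: counter screen cells carry the mu-opioid receptor alone and lack TRPC4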); conditions: HEK293 mu-opioid cells, Fluo-4 calcium fluorescence, at 10 µM; active compounds read high
[16] = nonspecific potentiation of DAMGO calcium response – cell-based, HEK293 mu-opioid receptor line, counter-screen for TRPC4 allosteric potentiator project, confirmation (AID 449724;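 active = calcium signal rise more than 3 SD above the low-dose agonist control mean, in both duplicate plates and the primary screen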); conditions: HEK293 mu-opioid receptor cells, Fluo-4 calcium flux, at 10 µM, compound added before EC20 DAMGO stimulus; active compounds read high

Short transient receptor potential channel 4 (Mus musculus), sequence (Q9QUQ5 whole entry, looked up): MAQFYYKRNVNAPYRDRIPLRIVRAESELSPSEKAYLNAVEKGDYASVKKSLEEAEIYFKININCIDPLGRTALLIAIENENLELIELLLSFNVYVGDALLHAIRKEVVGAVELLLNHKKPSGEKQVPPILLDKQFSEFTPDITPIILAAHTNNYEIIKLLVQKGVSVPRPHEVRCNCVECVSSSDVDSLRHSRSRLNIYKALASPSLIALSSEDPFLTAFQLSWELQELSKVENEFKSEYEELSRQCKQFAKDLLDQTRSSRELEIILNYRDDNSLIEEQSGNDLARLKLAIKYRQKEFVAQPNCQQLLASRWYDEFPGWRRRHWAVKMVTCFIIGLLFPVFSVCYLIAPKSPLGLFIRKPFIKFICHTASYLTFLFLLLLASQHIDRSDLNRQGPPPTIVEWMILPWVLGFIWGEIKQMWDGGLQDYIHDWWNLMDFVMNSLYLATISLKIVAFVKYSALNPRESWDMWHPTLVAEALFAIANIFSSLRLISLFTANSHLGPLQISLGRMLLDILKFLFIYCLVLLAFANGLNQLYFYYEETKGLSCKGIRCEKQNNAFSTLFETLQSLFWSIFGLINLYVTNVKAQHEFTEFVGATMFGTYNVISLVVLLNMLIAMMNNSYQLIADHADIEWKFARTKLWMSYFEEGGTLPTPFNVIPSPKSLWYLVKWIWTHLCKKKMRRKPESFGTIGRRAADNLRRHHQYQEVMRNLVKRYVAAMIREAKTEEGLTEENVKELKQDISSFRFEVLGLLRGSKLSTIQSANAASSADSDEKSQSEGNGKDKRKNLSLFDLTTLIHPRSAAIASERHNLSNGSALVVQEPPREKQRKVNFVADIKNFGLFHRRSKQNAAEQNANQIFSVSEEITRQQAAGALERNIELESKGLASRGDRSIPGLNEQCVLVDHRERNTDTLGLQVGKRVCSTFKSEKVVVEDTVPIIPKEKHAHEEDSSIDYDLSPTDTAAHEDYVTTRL
Short transient receptor potential channel 6 (Mus musculus), sequence (Q61143 whole entry, looked up): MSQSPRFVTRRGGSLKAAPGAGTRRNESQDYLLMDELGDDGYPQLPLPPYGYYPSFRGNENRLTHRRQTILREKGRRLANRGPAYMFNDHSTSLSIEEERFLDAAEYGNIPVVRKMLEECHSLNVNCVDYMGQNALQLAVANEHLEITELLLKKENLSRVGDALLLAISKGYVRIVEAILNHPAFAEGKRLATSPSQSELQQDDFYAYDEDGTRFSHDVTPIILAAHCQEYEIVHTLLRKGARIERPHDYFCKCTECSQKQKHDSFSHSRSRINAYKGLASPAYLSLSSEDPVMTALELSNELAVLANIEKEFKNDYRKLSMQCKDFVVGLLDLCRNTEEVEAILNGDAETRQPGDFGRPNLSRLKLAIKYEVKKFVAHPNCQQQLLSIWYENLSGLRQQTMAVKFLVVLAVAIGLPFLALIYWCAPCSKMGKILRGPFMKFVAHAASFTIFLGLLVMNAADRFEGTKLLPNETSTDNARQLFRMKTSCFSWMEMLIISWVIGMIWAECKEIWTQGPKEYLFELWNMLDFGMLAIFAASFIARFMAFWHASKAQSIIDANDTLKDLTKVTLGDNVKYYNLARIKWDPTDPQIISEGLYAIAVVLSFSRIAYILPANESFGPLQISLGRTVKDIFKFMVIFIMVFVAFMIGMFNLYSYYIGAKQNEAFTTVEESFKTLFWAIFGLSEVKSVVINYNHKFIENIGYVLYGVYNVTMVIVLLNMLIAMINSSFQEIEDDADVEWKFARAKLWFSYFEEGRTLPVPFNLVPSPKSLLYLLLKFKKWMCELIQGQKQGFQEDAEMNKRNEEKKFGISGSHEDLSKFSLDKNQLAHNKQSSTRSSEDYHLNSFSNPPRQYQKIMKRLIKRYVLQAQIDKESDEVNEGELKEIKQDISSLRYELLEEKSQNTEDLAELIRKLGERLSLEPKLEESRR

CCCCN(CC)CCNC(=O)c1cc2c(-c3ccc(Cl)cc3)nn(C)c2s1
active: activation [12] 20.5%
inactive: outcome [1] | outcome [2] | outcome [3] | outcome [4] | outcome [5] | outcome [6] | outcome [7] | outcome [8] | outcome [9] | outcome [10] | outcome [11] | outcome [13] | outcome [14] | outcome [15] | outcome [16]

COc1ccc2c(Cl)c(-c3nnc4n3CCCCC4)sc2c1
inactive: outcome [2] | outcome [3] | outcome [4] | outcome [5] | outcome [6] | outcome [7] | outcome [8] | outcome [9] | outcome [11] | outcome [12] | outcome [13] | outcome [14] | outcome [15] | outcome [16]
active: activation [1] 117% | activation [10] 52%

O=C(N/N=C/c1ccco1)C1COc2ccccc2O1 (stereo not given)
active: activation [1] 80% | activation [12] 27.3%
inactive: outcome [2] | outcome [3] | outcome [4] | outcome [5] | outcome [6] | outcome [7] | outcome [8] | outcome [9] | outcome [10] | outcome [11] | outcome [13] | outcome [14] | outcome [15] | outcome [16]

CN(CCc1ccccn1)C(=O)CC1C(=O)NCCN1Cc1ccc(-c2ccccc2)cc1 (stereo not given)
inactive: outcome [2] | outcome [3] | outcome [4] | outcome [5] | outcome [6] | outcome [7] | outcome [8] | outcome [9] | outcome [11] | outcome [13] | outcome [14] | outcome [15] | outcome [16]
active: activation [1] 130% | activation [10] 42.5% | activation [12] 31.3%

COc1ccc2nc(SCCN(C)C)[nH]c2c1
active: activation [1] 108% | activation [2] 87% | activation [12] 35.7%
inactive: outcome [3] | outcome [4] | outcome [5] | outcome [6] | outcome [7] | outcome [8] | outcome [9] | outcome [10] | outcome [11] | outcome [13] | outcome [14] | outcome [15] | outcome [16]

COc1ccc(C(CNC(=O)c2cc(C)on2)N(C)C)cc1 (stereo not given)
active: activation [1] 199% | activation [10] 27.5%
inactive: outcome [2] | outcome [3] | outcome [4] | outcome [5] | outcome [6] | outcome [7] | outcome [8] | outcome [9] | outcome [11] | outcome [12] | outcome [13] | outcome [14] | outcome [15] | outcome [16]

CN(CCOc1ccc(Br)cc1)CC(O)c1ccccc1 (stereo not given)
active: activation [1] 71% | activation [10] 41.5% | activation [12] 12.6%
inactive: outcome [2] | outcome [3] | outcome [4] | outcome [5] | outcome [6] | outcome [7] | outcome [8] | outcome [9] | outcome [11] | outcome [13] | outcome [14] | outcome [15] | outcome [16]

Cc1cccc(C(=O)OC2CCCN(C)C2)c1C (stereo not given)
active: activation [1] 76% | activation [10] 60.5% | activation [12] 20%
inactive: outcome [2] | outcome [3] | outcome [4] | outcome [5] | outcome [6] | outcome [7] | outcome [8] | outcome [9] | outcome [11] | outcome [13] | outcome [14] | outcome [15] | outcome [16]

CC1CC(C)CN(CCCNC(=O)Cn2cccc2C(=O)c2ccccc2)C1 (stereo not given)
inactive: outcome [3] | outcome [4] | outcome [5] | outcome [6] | outcome [7] | outcome [8] | outcome [9] | outcome [11] | outcome [13] | outcome [14] | outcome [15] | outcome [16]
active: activation [1] 162% | activation [2] 98% | activation [10] 50.5% | activation [12] 62.1%

Cc1noc(C)c1CCC(=O)NC1CCCN(Cc2ccc(CC(C)C)cc2)C1 (stereo not given)
active: activation [1] 75% | activation [10] 46% | activation [12] 20.6%
inactive: outcome [2] | outcome [3] | outcome [4] | outcome [5] | outcome [6] | outcome [7] | outcome [8] | outcome [9] | outcome [11] | outcome [13] | outcome [14] | outcome [15] | outcome [16]

CN(CCc1ccccn1)C1CC(=O)N(c2ccc(Cl)cc2)C1=O (stereo not given)
inactive: outcome [3] | outcome [4] | outcome [5] | outcome [6] | outcome [7] | outcome [8] | outcome [9] | outcome [10] | outcome [11] | outcome [13] | outcome [14] | outcome [15] | outcome [16]
active: activation [1] 195% | activation [2] 70% | activation [12] 102%

CCC(=O)N1CCc2cc(Br)cc(S(=O)(=O)NCCCN(C)Cc3ccccc3)c21
active: activation [1] 116% | activation [2] 65% | activation [10] 55% | activation [12] 33.1% | potentiation [14] 26.2%
inactive: outcome [3] | outcome [4] | outcome [5] | outcome [6] | outcome [7] | outcome [8] | outcome [9] | outcome [11] | outcome [13] | outcome [15] | outcome [16]

Cc1ccc2[nH]c3c(N4CCc5ccccc5C4)ncnc3c2c1
inactive: outcome [1] | outcome [2] | outcome [3] | outcome [4] | outcome [5] | outcome [6] | outcome [7] | outcome [8] | outcome [9] | outcome [10] | outcome [11] | outcome [12] | outcome [13] | outcome [14] | outcome [15] | outcome [16]

CN(C)C(CNC(=S)Nc1ccc(Cl)cc1)c1cccnc1 (stereo not given)
active: activation [2] 118%
inactive: outcome [1] | outcome [3] | outcome [4] | outcome [5] | outcome [6] | outcome [7] | outcome [8] | outcome [9] | outcome [10] | outcome [11] | outcome [12] | outcome [13] | outcome [14] | outcome [15] | outcome [16]

COc1ccc(C(CNCC(O)COc2c(C)ccc(C)c2C)N(C)C)cc1 (stereo not given)
active: activation [10] 79%
inactive: outcome [1] | outcome [2] | outcome [3] | outcome [4] | outcome [5] | outcome [6] | outcome [7] | outcome [8] | outcome [9] | outcome [11] | outcome [12] | outcome [13] | outcome [14] | outcome [15] | outcome [16]
